Several values for one entry are separate records, joined by “and”; a condition that tells them apart may be missing. Equal values may be shown once. This is part of a sample that, as a whole, favours compounds with a hit. Of some 83,000 tested, about 20% had one in any assay.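 Single-concentration screen, 48 h exposure, 96-well plates. Endpoint: percent growth. Below 10 = active.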 Activity calls are given as the source filed them.

The text below walks through data of PubChem BioAssay (NCI).

The experiment has as its system MDA-MB-468 breast. Kind of experiment: NCI-60 one-dose screen, 48 h (100 = growth as untreated, 0 = no growth, -100 = all killed). Conditions: 10 µM unless noted.

For `CC1=NC2=NC(=O)/C(=C3/N=C(C)C=C(c4ccccc4)N3N)NN2C(c2ccccc2)=C1`, the growth is 109% (inactive).

`O=C1C=C(Nc2ccccc2)c2ncccc2C1=O`: the growth was -61.3% (active).

On to `CCC(C)(c1ccc(O)c(C)c1)c1ccc(O)c(C)c1`, for which the growth is 70.1% (inactive).

For the compound `CC1(c2ccccc2)NC(=O)NC1=O` (stereo unspecified), the growth was 105% (inactive).

With `NC1N=C(SCC(=O)N2CCN(c3cc4c(cc3F)c(=O)c(C(=O)O)cn4C3CC3)CC2)NC(=O)/C1=C/c1ccc(Cl)cc1` (stereo unspecified), the growth was 111% (inactive).

As for `CCOc1ccc(N2C(N)=NC(N)=NC2(C)C)cc1`, the growth was -0.227% (active) and 56.3% (inactive).

`CCCCC1Nc2nc(SC)n(C)c(=O)c2CN(Cc2ccccc2)C1=O` (stereo unspecified): the growth was 101% (inactive).

For `O=C(c1ccccc1)C(CCc1ccccn1)CCc1ccccn1`, the growth was 108% (inactive).

Regarding `NCc1c(O)ccc2ccccc12`, the growth was 93.9% (inactive).

As for `COc1ccc(-c2cc(-c3cc(OC)ccc3OC)nc(N)c2C#N)cc1`, the growth is 70.2% (inactive).

Turning to `NC(=O)c1c(NC(=O)c2ccccn2)sc2c1CCC(=O)C2`, the growth is 6.36% (active).

As to `Cc1sc2nc(NCCN)[nH]c(=O)c2c1C`, the growth is 80% (inactive).

With `CN1CCN(Cc2ccc(NC(=O)c3cncc(C#Cc4cnc5ccc(N6CCOCC6)nn45)c3)cc2C(F)(F)F)CC1`, the growth is -70.8% (active).

Take `COc1ccc(CCN2C(=O)CCC3=C2CCCC3=O)cc1OC`: the growth was 105% (inactive).

Regarding `CS(=O)(=O)Nc1cc(-c2ccc3ncc(C#N)c(NCc4cccc(F)c4)c3c2)cnc1Cl`, the growth was -37.9% (active).

As to `Cc1cc(C(=O)NOCCO)c(Nc2ccc(I)cc2F)n(C)c1=O`, the growth was 114% (inactive).
